Assay results taken from paper PMC4242493, “Sequence specificity incompletely defines the genome-wide occupancy of Myc”.
In all, about 33,000 sequences were measured (“normalized occupancy”: median about 0.075, highest 2% from about 0.095 on). The entries come from a sample that favours the highest values as a whole.

molecular target: MaxL homodimer (Homo sapiens, UniProt P61244 1-160); assay: universal protein-binding microarray (PBM); PBS-based mixture, 10 nM His-tagged protein dimer, 2% milk, 200 ng/uL BSA, 50 ng/uL salmon testes DNA, 0.02% TX-100; detection with Alexa 488 anti-His antibody;; high values mean tight binding; conditions: protein: recombinant; tags: C-terminal His-tag (pET21a); chain copies: 2; dsDNA, one strand shown
Sequence (P61244 whole entry): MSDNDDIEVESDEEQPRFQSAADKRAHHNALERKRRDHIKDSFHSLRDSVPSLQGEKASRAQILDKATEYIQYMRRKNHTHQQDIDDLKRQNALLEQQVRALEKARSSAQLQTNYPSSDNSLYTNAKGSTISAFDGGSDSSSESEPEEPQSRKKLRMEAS
In short: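 A His-tagged protein dimer at 10 nM was incubated on Agilent 4 x 44 K arrays of the 'all 10-mer' universal design, then labelled with 10 ng/μL fluorophore-conjugated anti-His antibody and scanned on a GenePix 4400A. A fluorescence intensity was assigned to each 8-mer. Binding occupancy is each such intensity normalised to that of the highest-ranked one.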

Going from GTGACCCA to CATGCTGA, the binding signal rises from 0.0762 normalized occupancy to 0.112 normalized occupancy.

Going from GATGCTGA to TATGCTGA, the binding signal rises from 0.0746 normalized occupancy to 0.0773 normalized occupancy.

First: CCCTTGCA
Second: ACATTTTC
The binding signal of the first is lower: 0.0735 normalized occupancy for the first, 0.0796 normalized occupancy for the second.

First: AACGTTGG
Second: CACGTTGG
The binding signal of the first is lower: 0.0767 normalized occupancy for the first, 0.122 normalized occupancy for the second.

First: TACGTTGA
Second: GACGTTGA
The binding signal of the first is higher: 0.082 normalized occupancy for the first, 0.0764 normalized occupancy for the second.

Going from CACGTTGC to CGCGTTGC, the binding signal falls from 0.131 normalized occupancy to 0.0781 normalized occupancy.

First: AACGTTGA
Second: AACGTTGC
The binding signal of the first is lower: 0.0764 normalized occupancy for the first, 0.0766 normalized occupancy for the second.

Compared with CACGTTGA, AACTCGCG is lower in binding signal: 0.115 normalized occupancy for the first, 0.0749 normalized occupancy for the second.

Compared with ACAAAGGG, TCCTAAGA is higher in binding signal: 0.0742 normalized occupancy for the first, 0.0773 normalized occupancy for the second.

Compared with CTCAGTAC, CCTCCTCC is higher in binding signal: 0.0743 normalized occupancy for the first, 0.0782 normalized occupancy for the second.

First: ATCATGAG
Second: CGCATGAC
The binding signal of the first is lower: 0.09 normalized occupancy for the first, 0.105 normalized occupancy for the second.

Compared with AGCATGAG, AGTATGAG is lower in binding signal: 0.102 normalized occupancy for the first, 0.0766 normalized occupancy for the second.

Compared with CGCATGAA, CGTATGAC is lower in binding signal: 0.0861 normalized occupancy for the first, 0.0817 normalized occupancy for the second.

First: GGCATGAC
Second: CGTATGAG
The binding signal of the first is higher: 0.0858 normalized occupancy for the first, 0.0785 normalized occupancy for the second.

First: CGCATGAG
Second: ACAGATCT
The binding signal of the first is higher: 0.0969 normalized occupancy for the first, 0.0745 normalized occupancy for the second.

Going from GGCATACA to GAGACATC, the binding signal falls from 0.0776 normalized occupancy to 0.0756 normalized occupancy.

Going from CATGCCGC to AATGCCGC, the binding signal falls from 0.105 normalized occupancy to 0.0765 normalized occupancy.

Going from CATGCCAG to CATGCCAA, the binding signal rises from 0.0874 normalized occupancy to 0.0927 normalized occupancy.

Going from CATGCCAC to GATGCCGA, the binding signal falls from 0.0989 normalized occupancy to 0.0738 normalized occupancy.

Going from TATGCCGA to CATGCCGG, the binding signal rises from 0.0757 normalized occupancy to 0.0917 normalized occupancy.

Compared with CATGCCGA, ACCTAAAT is lower in binding signal: 0.102 normalized occupancy for the first, 0.073 normalized occupancy for the second.

Going from GAGCTATA to ATGTGGAA, the binding signal rises from 0.0729 normalized occupancy to 0.0936 normalized occupancy.

First: GTATGGAA
Second: ACAGCACG
The binding signal of the first is lower: 0.0836 normalized occupancy for the first, 0.0906 normalized occupancy for the second.

Going from CCCTGGAA to AGCAGACA, the binding signal rises from 0.0745 normalized occupancy to 0.0774 normalized occupancy.

First: CCGCCACC
Second: TAATTGTA
The binding signal of the first is lower: 0.0762 normalized occupancy for the first, 0.0773 normalized occupancy for the second.

Going from CTTTTGGA to CACCTGAG, the binding signal falls from 0.0744 normalized occupancy to 0.0741 normalized occupancy.

Compared with CACCTGAC, CACCTGGC is higher in binding signal: 0.0973 normalized occupancy for the first, 0.103 normalized occupancy for the second.

Going from CACCTGGG to CACCTGGA, the binding signal rises from 0.0841 normalized occupancy to 0.0905 normalized occupancy.

First: CACCTGTC
Second: ATTCGAGG
The binding signal of the first is higher: 0.0839 normalized occupancy for the first, 0.0723 normalized occupancy for the second.

First: ACTGCACT
Second: ATATGTTA
The binding signal of the first is lower: 0.0733 normalized occupancy for the first, 0.0924 normalized occupancy for the second.

Going from GCATGTCC to CCATGTTA, the binding signal falls from 0.0929 normalized occupancy to 0.0847 normalized occupancy.

Compared with ACATGTTG, GTATGTTA is lower in binding signal: 0.11 normalized occupancy for the first, 0.0849 normalized occupancy for the second.

Compared with ACATGTCA, GCATGTCA is higher in binding signal: 0.0911 normalized occupancy for the first, 0.0972 normalized occupancy for the second.

First: AGATGTTA
Second: AAATGTTG
The binding signal of the first is higher: 0.0811 normalized occupancy for the first, 0.0794 normalized occupancy for the second.

Compared with GCATGTTA, AGATGTTG is lower in binding signal: 0.0976 normalized occupancy for the first, 0.0819 normalized occupancy for the second.

Going from ACATGTTA to TACAGACA, the binding signal falls from 0.0993 normalized occupancy to 0.0803 normalized occupancy.

First: CATTGACG
Second: CGACCCTC
The binding signal of the first is higher: 0.0792 normalized occupancy for the first, 0.0724 normalized occupancy for the second.

Compared with TCTTGTAA, AGAACGAC is higher in binding signal: 0.0718 normalized occupancy for the first, 0.0774 normalized occupancy for the second.

First: GAGGCCCC
Second: GATGTCCA
The binding signal of the first is lower: 0.0733 normalized occupancy for the first, 0.0757 normalized occupancy for the second.

First: CCATTCTA
Second: AGCTGCCA
The binding signal of the first is higher: 0.0759 normalized occupancy for the first, 0.0736 normalized occupancy for the second.

First: ATATGTTC
Second: CCATGTTC
The binding signal of the first is higher: 0.0831 normalized occupancy for the first, 0.0828 normalized occupancy for the second.

Going from ACATGTTC to GGCATCAC, the binding signal falls from 0.0965 normalized occupancy to 0.0813 normalized occupancy.

Going from GACAAGCC to AAGCATCA, the binding signal rises from 0.0728 normalized occupancy to 0.076 normalized occupancy.

First: ATACGCAT
Second: ATACGCAC
The binding signal of the first is higher: 0.0968 normalized occupancy for the first, 0.0799 normalized occupancy for the second.

Compared with ATACGCAG, ACACGCAA is higher in binding signal: 0.0734 normalized occupancy for the first, 0.087 normalized occupancy for the second.

Compared with ACACGCAC, ATGCGCAG is lower in binding signal: 0.0931 normalized occupancy for the first, 0.0789 normalized occupancy for the second.

Going from ACACGCAT to ATGCGCAC, the binding signal falls from 0.0976 normalized occupancy to 0.0828 normalized occupancy.

Going from ATGCGCAT to CAGTACTA, the binding signal falls from 0.102 normalized occupancy to 0.0775 normalized occupancy.

Going from CCCACAGC to CCTGGCTC, the binding signal falls from 0.0741 normalized occupancy to 0.0726 normalized occupancy.

First: ACCTAAGT
Second: AGTGATGG
The binding signal of the first is lower: 0.0745 normalized occupancy for the first, 0.0766 normalized occupancy for the second.

Compared with GGTAGTCA, AAAATGAC is higher in binding signal: 0.0743 normalized occupancy for the first, 0.0766 normalized occupancy for the second.

Compared with AATGCAGA, CATGCAGA is higher in binding signal: 0.0752 normalized occupancy for the first, 0.0959 normalized occupancy for the second.

Going from CATGCAGC to CCTGCAGG, the binding signal falls from 0.0946 normalized occupancy to 0.074 normalized occupancy.

First: CATGCAGG
Second: AATGCAGG
The binding signal of the first is higher: 0.097 normalized occupancy for the first, 0.08 normalized occupancy for the second.

First: GGTTTGTA
Second: AGTTCTAC
The binding signal of the first is lower: 0.0749 normalized occupancy for the first, 0.0751 normalized occupancy for the second.

Going from AACAAATT to CGGCAAGC, the binding signal falls from 0.0736 normalized occupancy to 0.0718 normalized occupancy.

Going from CTTGTAAC to ACCCACCG, the binding signal rises from 0.0775 normalized occupancy to 0.0804 normalized occupancy.

Going from ATCGCATA to AGCGCATC, the binding signal falls from 0.082 normalized occupancy to 0.0737 normalized occupancy.

Going from ACCGCATA to ATCGCATC, the binding signal falls from 0.0828 normalized occupancy to 0.0742 normalized occupancy.

First: AGCGCATA
Second: ATCGCATG
The binding signal of the first is lower: 0.0757 normalized occupancy for the first, 0.108 normalized occupancy for the second.

Going from ACCGCATG to ACCGCATC, the binding signal falls from 0.146 normalized occupancy to 0.0749 normalized occupancy.

First: AGCGCATG
Second: AATTCACA
The binding signal of the first is higher: 0.109 normalized occupancy for the first, 0.0775 normalized occupancy for the second.

Compared with GTCACTAA, AACATCTC is lower in binding signal: 0.0757 normalized occupancy for the first, 0.0748 normalized occupancy for the second.

First: ATGGACGG
Second: CACACGAG
The binding signal of the first is lower: 0.0788 normalized occupancy for the first, 0.0978 normalized occupancy for the second.

First: AACACGAT
Second: CACACGAA
The binding signal of the first is lower: 0.0845 normalized occupancy for the first, 0.0853 normalized occupancy for the second.

Compared with AACACGAG, AACACGAA is lower in binding signal: 0.11 normalized occupancy for the first, 0.0741 normalized occupancy for the second.

Compared with CACACGAC, TAGAGCTA is lower in binding signal: 0.0877 normalized occupancy for the first, 0.0719 normalized occupancy for the second.

First: AGTGTATC
Second: AAATTGCC
The binding signal of the first is higher: 0.0882 normalized occupancy for the first, 0.0721 normalized occupancy for the second.

Compared with CAATTCTA, GACATTTA is higher in binding signal: 0.0752 normalized occupancy for the first, 0.0853 normalized occupancy for the second.

First: CACATTGC
Second: CACATTGG
The binding signal of the first is lower: 0.0923 normalized occupancy for the first, 0.0977 normalized occupancy for the second.

First: CACATTGA
Second: CACATTTA
The binding signal of the first is lower: 0.0932 normalized occupancy for the first, 0.0961 normalized occupancy for the second.

First: AACATTTA
Second: GTTCTAGA
The binding signal of the first is higher: 0.0795 normalized occupancy for the first, 0.0745 normalized occupancy for the second.

Compared with ATGTGGAG, ATGTGGAC is higher in binding signal: 0.0861 normalized occupancy for the first, 0.0955 normalized occupancy for the second.

Going from ATGTGGTA to ATGTGGTG, the binding signal falls from 0.0922 normalized occupancy to 0.0894 normalized occupancy.

Going from CTGTGGAC to ATGTGGTC, the binding signal rises from 0.0726 normalized occupancy to 0.0985 normalized occupancy.

Going from AACGCTGT to CGCAATCC, the binding signal rises from 0.0729 normalized occupancy to 0.0789 normalized occupancy.

Compared with CCAATCTA, ACCACGTA is higher in binding signal: 0.073 normalized occupancy for the first, 0.0816 normalized occupancy for the second.

Compared with ACCACGTG, GCCACGCC is lower in binding signal: 0.773 normalized occupancy for the first, 0.0925 normalized occupancy for the second.

Going from ACCACACA to ACCACGTC, the binding signal rises from 0.085 normalized occupancy to 0.0945 normalized occupancy.

Going from ACCACACG to ACCACGCA, the binding signal falls from 0.0972 normalized occupancy to 0.0954 normalized occupancy.

Going from ACCACGCC to GCCACGCA, the binding signal falls from 0.102 normalized occupancy to 0.0915 normalized occupancy.

Compared with ACCACACT, TCCACGCA is higher in binding signal: 0.0849 normalized occupancy for the first, 0.0885 normalized occupancy for the second.

Going from ACCACGGC to AAAGCAGT, the binding signal falls from 0.0743 normalized occupancy to 0.0719 normalized occupancy.

First: ATGAAGCG
Second: GTCGCGCA
The binding signal of the first is higher: 0.0749 normalized occupancy for the first, 0.0729 normalized occupancy for the second.

Going from CTATGCCA to AACAAGAA, the binding signal falls from 0.0777 normalized occupancy to 0.0753 normalized occupancy.

First: AGCCTCTC
Second: ACACCACC
The binding signal of the first is lower: 0.0729 normalized occupancy for the first, 0.086 normalized occupancy for the second.
